Experimental findings from PMC4081100, “A DNA-binding-site landscape and regulatory network analysis for NAC transcription factors in Arabidopsis thaliana” are described below.

Holding throughout (assay): universal protein binding microarray (PBM); transcription factors of Arabidopsis thaliana; high values mean tight binding
What all share (conditions): protein: recombinant; tags: GST; chain copies: 2; dsDNA, one strand shown

Experiment [1] concerns the target T1, GST-ANAC092(1-176) (Arabidopsis thaliana, UniProt Q9FKA0 1-176).
T1 sequence: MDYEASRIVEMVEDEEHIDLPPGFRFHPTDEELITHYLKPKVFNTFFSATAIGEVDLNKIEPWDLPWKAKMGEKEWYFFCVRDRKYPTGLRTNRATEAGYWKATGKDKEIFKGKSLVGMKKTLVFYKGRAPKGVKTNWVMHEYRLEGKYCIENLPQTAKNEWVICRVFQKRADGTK
The method, boiled down: (§1)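 Protein amounts were determined by A280 or anti-GST western blot after glutathione–Sepharose 4B purification of GST-tagged proteins induced in cells, with zinc acetate included for zinc-finger proteins. Duplicate runs at 200 to 500 nM final were done on custom all-10-mer Agilent 4 × 180K arrays made double-stranded by primer extension. The normalised enrichment score (E-score) over gapped and ungapped 8-mers is the measure of binding.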

Experiment [2] deals with T2, GST-ANAC019 NAC domain (Arabidopsis thaliana, UniProt Q9C932 14-162).
T2 sequence: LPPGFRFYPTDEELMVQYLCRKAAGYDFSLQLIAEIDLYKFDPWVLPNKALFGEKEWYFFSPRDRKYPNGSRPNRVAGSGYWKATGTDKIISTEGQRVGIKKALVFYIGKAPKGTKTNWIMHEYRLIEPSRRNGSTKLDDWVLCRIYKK
The method, boiled down:
as §1

Experiment [3] deals with T3, GST-ANAC055(1-171) (Arabidopsis thaliana, UniProt Q9LDY8 1-171).
T3 sequence: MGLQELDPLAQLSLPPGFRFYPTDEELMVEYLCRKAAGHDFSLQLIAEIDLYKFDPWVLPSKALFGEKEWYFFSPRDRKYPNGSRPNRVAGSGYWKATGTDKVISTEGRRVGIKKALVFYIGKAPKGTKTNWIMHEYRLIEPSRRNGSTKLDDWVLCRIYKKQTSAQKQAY
The procedure, abridged: as §1

Experiment [4] addresses T4, GST-ATAF1 NAC domain (Arabidopsis thaliana, UniProt Q39013 7-158).
T4 sequence: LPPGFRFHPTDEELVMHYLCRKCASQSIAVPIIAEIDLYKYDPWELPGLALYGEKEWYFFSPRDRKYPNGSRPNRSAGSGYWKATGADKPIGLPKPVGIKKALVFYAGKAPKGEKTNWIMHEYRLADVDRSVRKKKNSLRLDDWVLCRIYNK
The procedure, abridged: as §1

Experiment [5] has as its target T5, GST-ANAC092(1-285) full length (Arabidopsis thaliana, UniProt Q9FKA0 1-285).
T5 sequence: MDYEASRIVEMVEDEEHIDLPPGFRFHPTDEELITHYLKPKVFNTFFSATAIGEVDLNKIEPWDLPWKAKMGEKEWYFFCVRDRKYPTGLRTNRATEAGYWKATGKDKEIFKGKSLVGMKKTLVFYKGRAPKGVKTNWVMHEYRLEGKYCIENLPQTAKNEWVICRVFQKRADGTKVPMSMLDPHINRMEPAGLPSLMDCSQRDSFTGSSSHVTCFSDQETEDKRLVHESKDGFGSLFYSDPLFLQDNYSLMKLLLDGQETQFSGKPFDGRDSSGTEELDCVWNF
The method, boiled down:
as §1

The target in experiment [6] is T6, GST-NAP(1-166) (Arabidopsis thaliana, UniProt O49255 1-166).
T6 sequence: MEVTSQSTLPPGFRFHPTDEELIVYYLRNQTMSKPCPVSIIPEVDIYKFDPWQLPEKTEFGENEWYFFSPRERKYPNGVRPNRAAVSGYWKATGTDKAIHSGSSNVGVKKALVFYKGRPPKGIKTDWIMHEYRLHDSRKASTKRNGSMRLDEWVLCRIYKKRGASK
The method, boiled down: as §1

Experiment [7] concerns the target T7, GST-NST2(1-184) (Arabidopsis thaliana, UniProt Q9M274 1-184).
T7 sequence: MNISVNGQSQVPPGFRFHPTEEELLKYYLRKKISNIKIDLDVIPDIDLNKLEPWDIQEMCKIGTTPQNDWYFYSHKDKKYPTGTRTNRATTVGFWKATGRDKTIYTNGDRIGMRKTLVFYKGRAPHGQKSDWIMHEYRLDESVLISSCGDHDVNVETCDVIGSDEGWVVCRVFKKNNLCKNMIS
The procedure, abridged:
as §1

Experiment [8] addresses T8, GST-NTL8 NAC domain (Arabidopsis thaliana, UniProt Q9XIN7 14-156).
T8 sequence: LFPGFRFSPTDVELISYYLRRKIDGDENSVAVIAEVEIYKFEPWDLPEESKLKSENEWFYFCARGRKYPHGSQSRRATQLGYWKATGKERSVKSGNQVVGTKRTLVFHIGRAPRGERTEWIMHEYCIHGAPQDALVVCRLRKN
The procedure, abridged: as §1

In experiment [9] the target is T9, GST-SND1(1-203) (Arabidopsis thaliana, UniProt Q9LPI7 1-203).
T9 sequence: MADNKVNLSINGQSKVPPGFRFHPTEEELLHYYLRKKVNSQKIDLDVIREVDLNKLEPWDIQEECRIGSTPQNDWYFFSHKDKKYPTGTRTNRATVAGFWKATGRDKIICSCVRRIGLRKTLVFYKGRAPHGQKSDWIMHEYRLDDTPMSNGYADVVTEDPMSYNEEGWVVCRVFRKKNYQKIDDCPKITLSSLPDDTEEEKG
The procedure, abridged: as §1

The target of experiment [10] is T10, GST-VND3 NAC domain (Arabidopsis thaliana, UniProt Q9FH59 12-162).
T10 sequence: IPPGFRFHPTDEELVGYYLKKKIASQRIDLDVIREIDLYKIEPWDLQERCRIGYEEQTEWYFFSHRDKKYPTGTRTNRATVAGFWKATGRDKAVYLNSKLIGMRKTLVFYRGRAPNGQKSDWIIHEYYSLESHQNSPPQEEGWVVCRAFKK
The method, boiled down:
as §1

The target of experiment [11] is T11, GST-VND7 NAC domain (Arabidopsis thaliana, UniProt Q9C8W9 9-158).
T11 sequence: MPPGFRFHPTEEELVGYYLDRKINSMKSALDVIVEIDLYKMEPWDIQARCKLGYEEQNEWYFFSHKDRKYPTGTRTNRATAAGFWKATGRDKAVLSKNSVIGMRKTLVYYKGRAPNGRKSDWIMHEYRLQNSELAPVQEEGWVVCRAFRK
The method, boiled down: as §1

In the case of ATACGGAA, the binding signal in [1] stood at 0.33 E-score; in experiment [2] it was 0.436 E-score; in experiment [3], 0.394 E-score; in [4] it was 0.332 E-score; in [5], 0.399 E-score; in experiment [6], 0.372 E-score. Besides, the binding signal in [7] was found to be 0.223 E-score; in [8] it was 0.0989 E-score; in [9] it was 0.219 E-score; in experiment [10] it was 0.371 E-score; in experiment [11], 0.38 E-score.

For ACGCAACG, the binding signal in [1] turned out to be 0.46 E-score; in [2] it was 0.327 E-score; in experiment [3], 0.23 E-score; in experiment [4], 0.27 E-score; in experiment [5], 0.463 E-score; in experiment [6], 0.387 E-score. Moreover, the binding signal came out at 0.3 E-score in experiment [7]; 0.113 E-score in [8]; 0.461 E-score in experiment [9]; 0.278 E-score in experiment [10]; 0.316 E-score in experiment [11].

For the sequence AGACGTAA, the binding signal in experiment [1] was found to be 0.425 E-score; in [2], 0.453 E-score; in [3], 0.389 E-score; in [4], 0.437 E-score; in experiment [5], 0.424 E-score; in [6] it was 0.456 E-score. Besides, the binding signal is 0.282 E-score in [7]; 0.139 E-score in [8]; 0.408 E-score in experiment [9]; 0.42 E-score in [10]; 0.42 E-score in experiment [11].

Regarding GCCGTGTA, the binding signal worked out at 0.341 E-score in experiment [1]; 0.44 E-score in [2]; 0.345 E-score in experiment [3]; 0.314 E-score in [4]; 0.402 E-score in experiment [5]; 0.235 E-score in experiment [6]. Further, the binding signal in experiment [7] is 0.0515 E-score; in [9], 0.0913 E-score; in experiment [10] it was 0.347 E-score; in experiment [11] it was 0.351 E-score.

Regarding ACGGAACC, the binding signal in experiment [1] was determined as 0.361 E-score; in [2], 0.454 E-score; in experiment [3], 0.446 E-score; in [4], 0.38 E-score; in experiment [5], 0.4 E-score; in experiment [6], 0.461 E-score. The binding signal in experiment [7] was found to be 0.12 E-score; in [8], 0.172 E-score; in [9], 0.235 E-score; in experiment [10] it was 0.382 E-score; in experiment [11], 0.435 E-score.

For ACGTTACC, the binding signal in experiment [1] is 0.458 E-score; in [2] it was 0.263 E-score; in experiment [3], 0.197 E-score; in experiment [4] it was 0.195 E-score; in experiment [5] it was 0.467 E-score; in [6], 0.218 E-score. In addition, the binding signal was determined as 0.331 E-score in [7]; 0.384 E-score in [8]; 0.462 E-score in experiment [9]; 0.249 E-score in experiment [10]; 0.176 E-score in [11].
